# Tcruzi prolif = T. cruzi intracellular proliferation inhibitors, primary screen, cell-based, beta-gal Tulahuen parasites, NIH3T3 host, luminescence; inhibition, % at 8.34 µM; actives 5.9% (n = 77,000); T. cruzi beta-gal in NIH3T3, GalScreen luminescence, 90 h; AID 624255, 2012;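 active = mean inhibition above about 93%, with at least 55% of replicates each passing it, limit read from the data, passing the limit was not always enough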
# Pf Dd2 growth = P. falciparum Dd2 growth inhibitors, primary screen, SYBR Green fluorescence, single dose replicates | 72 h; hits give low values | activity change, % at 10 µM | actives 2.3% (n = 94,000) | AID 1159554, 2015; in the data active = activity change below about -80%
# C diff growth = C. difficile growth inhibitors, primary screen, HTS; Clostridium difficile clinical isolate growth, OD600, 24 h; hits give low values; growth activity, negative = inhibition, % at 16 µg/mL (by protocol); actives 0.25% (n = 86,000);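 active = mean growth activity at or below -80% and every replicate also at or below -80%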;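 note: 0% = DMSO wells and -100% = levofloxacin 16 µg/mL wells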
# * marks the source's active call; other numbers are inactive results; / = no result given. Sampled rows, rich in hits. Any-hit rate of the full collection: about 6.7%.
SMILES,Tcruzi prolif,Pf Dd2 growth,C diff growth
CCCN1C[C@@H](C)[C@@H](OC)CN(C)C(=O)c2ccc(NC(=O)Nc3ccccc3F)cc2OC[C@@H]1C,-26.7,-24.2,/
C[C@H]1CN([C@@H](C)CO)C(=O)c2cccc(NC(=O)c3ccncc3)c2O[C@H]1CN(C)Cc1ccc(C(=O)Nc2ccccc2N)cc1,/,-45.9,4.3
CO[C@H]1CN(C)C(=O)c2ccc(NC(=O)c3nc4ccccc4s3)cc2OC[C@H](C)N(Cc2ccncc2)C[C@@H]1C,/,-93.4*,/
C[C@@H]1CCCCO[C@H](CN(C)C(=O)Nc2ccc(C(F)(F)F)cc2)[C@@H](C)CN([C@@H](C)CO)C(=O)c2cc(NC(=O)c3ccccc3)ccc2O1,93.3,-83.0*,7.2
C[C@H](CO)N1C[C@H](C)[C@H](CN(C)C(=O)Nc2ccccc2)OCCCC[C@H](C)Oc2ccc(NS(=O)(=O)c3cccs3)cc2C1=O,41.8,/,4.7
COc1ccc(NC(=O)N(C)C[C@H]2OCCCC[C@H](C)Oc3ccc(NC(=O)c4ccccc4)cc3C(=O)N([C@H](C)CO)C[C@H]2C)cc1,/,-95.1*,-2.3
C/C=C/c1cnc2c(c1)C(=O)N([C@H](C)CO)C[C@@H](C)[C@H](CN(C)C(=O)Nc1ccccc1F)O2,3.6,10.8,-0.9
COc1ccccc1S(=O)(=O)N[C@@H]1CC[C@H](CCNC(=O)C2CCC2)O[C@H]1CO,/,10.1,1.4
CO[C@@H]1CN(C)C(=O)c2cc(NC(=O)C3CC3)ccc2OC[C@@H](C)N(C(=O)c2cccnc2)C[C@@H]1C,32.4,44.8,/
C[C@@H]1CN([C@H](C)CO)C(=O)Cc2cc(NC(=O)c3ccncc3)ccc2O[C@@H]1CN(C)Cc1ccc(C(=O)Nc2ccccc2N)cc1,/,-74.7,5.7
C[C@H](CO)N1C[C@H](C)[C@H](CN(C)Cc2ccc(C(=O)Nc3ccccc3N)cc2)Oc2c(NC(=O)c3cnccn3)cccc2C1=O,/,-86.0*,4.9
C[C@H]1CN([C@@H](C)CO)C(=O)c2c(c3ccccc3n2C)-c2ccccc2CO[C@H]1CN(C)C(=O)C1CC1,81.4,26.5,-7.6
C[C@H]1CN([C@@H](C)CO)C(=O)c2c(c3ccccc3n2C)-c2ccccc2CO[C@@H]1CN(C)Cc1ccc(Oc2ccccc2)cc1,/,-87.5*,32.4
COc1cccc(NC(=O)N(C)C[C@H]2Oc3cc(C#Cc4ccncc4)ccc3S(=O)(=O)N([C@@H](C)CO)C[C@H]2C)c1,77.3,-31.3,-2.8
O=C(CN1CCOCC1)N1CCCCN2[C@H](CO)[C@@H](c3ccc(-c4ccccc4F)cc3)[C@@H]2C1,5.1,17.3,-7.2
C[C@H](CO)N1C[C@H](C)[C@@H](CN(C)Cc2ccc(C(=O)O)cc2)OCCCC[C@H](C)Oc2ccc(NS(=O)(=O)c3ccc(Cl)cc3)cc2C1=O,-6.7,-33.5,-5.0
CO[C@@H]1CN(C)C(=O)c2ccc(NC(=O)Nc3ccccc3F)cc2OC[C@@H](C)N(CCC(F)(F)F)C[C@H]1C,67.3,-85.5*,6.5
C[C@@H](NC(=O)C[C@H]1CC[C@H]2[C@@H](COC[C@@H](O)CN2Cc2cc(F)ccc2F)O1)c1ccccc1,59.2,11.3,4.0
C[C@@H]1CN([C@@H](C)CO)C(=O)c2cccc(N(C)C)c2O[C@H]1CN(C)Cc1ccc(C(=O)Nc2ccccc2N)cc1,90.1,-74.4,1.8
N#Cc1ccc(-c2ccc([C@@H]3[C@H](CO)N4CCCCN(C(=O)Nc5ccc(F)cc5)C[C@@H]34)cc2)cc1,49.8,-66.6,37.3
Cc1ccc(S(=O)(=O)N(C)C[C@H]2Oc3cc(C#Cc4ccncc4)ccc3S(=O)(=O)N([C@@H](C)CO)C[C@H]2C)cc1,70.9,-82.4*,-2.2
COc1cccc(S(=O)(=O)N(C)C[C@@H]2Oc3ncc(C#Cc4ccc(OC)c(OC)c4)cc3C(=O)N([C@H](C)CO)C[C@@H]2C)c1,60.4,-91.8*,4.2
C[C@@H]1CN([C@@H](C)CO)S(=O)(=O)c2ccc(-c3cccc(C(=O)N(C)C)c3)cc2O[C@H]1CN(C)Cc1ccc2c(c1)OCO2,/,-82.4*,-1.3
C/C=C/c1ccc2c(c1)O[C@@H](CN(C)Cc1cncnc1)[C@@H](C)CN([C@H](C)CO)S2(=O)=O,/,-14.1,3.4
O=C(NC1CCCCC1)[C@@H]1[C@@H](CO)[C@@H]2Cn3c(cccc3=O)[C@H]1N2CC1CCCCC1,/,20.2,-0.2
COc1ccc2c3c([nH]c2c1)[C@H](CO)N(C(=O)NC(C)C)CC31CCN(C(=O)c2ccccn2)CC1,/,-2.8,-10.9
C/C=C/c1ccc2c(c1)O[C@@H](CN(C)Cc1ccccc1)[C@@H](C)CN([C@@H](C)CO)S2(=O)=O,36.8,-16.6,1.0
CNC[C@@H]1OCCCC[C@@H](C)Oc2ccc(NS(=O)(=O)c3ccccc3)cc2C(=O)N([C@@H](C)CO)C[C@H]1C,30.4,33.5,-0.4
COc1cccc(C#Cc2ccc([C@@H]3[C@H](CO)N4C(=O)CN(C(=O)Cc5cccnc5)C[C@@H]34)cc2)c1,/,-36.4,-2.4
